Experimental data from PubChem BioAssay AID1159580 (chemical genetic matrix, 2015).
Where “and” joins values, the source holds several entries; their conditions need not be identical. Identical values can stand only once. Among all 5,500 compounds or so, about 2,000 (36%) were called active. About 18% were inconclusive and are not listed. No stated cut-off is given here; in the data, active means normalized growth mostly below about 0.91 (no sharp cut-off); inconclusive means no clear call, values can overlap the other calls; inactive means mostly above about 0.92. The list shows a part of the results.

Experiment: chemical genetic growth profiling, strain panel (AID 1159580);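 further: tested at 20 µM; growth read once vehicle control cultures reached saturation at 30 °C; 1 = growth at the plate median or of vehicle wells; lower values mean less growth of the strain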
Conditions: S. cerevisiae deletion strains, growth OD

Measured: normalized growth

CCCC(CCC)C(=O)O
active: locus YIL125W, strain kgd1, active compounds read low 0.92
inactive: locus YAL013W, strain DEP1, active compounds read low 0.993 and 0.977 | locus YAL021C, strain ccr4, active compounds read low 1 | locus YAL026C, strain drs2, active compounds read low 1 | locus YAL030W, strain snc1, active compounds read low 1.01 | locus YAL040C, strain CLN3, active compounds read low 0.959 | locus YBL061C, strain skt5, active compounds read low 1 | locus YBR009C, strain hhf1, active compounds read low 1 | locus YBR021W, strain FUR4, active compounds read low 0.953 | locus YBR023C, strain chs3, active compounds read low 1.01 | locus YBR171W, strain sec66, active compounds read low 1.01 | locus YBR229C, strain ROT2, active compounds read low 0.992 | locus YBR231C, strain swc5, active compounds read low 1.01 | locus YBR279W, strain paf1, active compounds read low 1.02 | locus YCL011C, strain gbp2, active compounds read low 1.01 | locus YCL016C, strain dcc1, active compounds read low 1.01 | locus YCL029C, strain bik1, active compounds read low 0.954 | locus YCL061C, strain MRC1 (second series), active compounds read low 0.985 | locus YCL061C, strain MRC1, active compounds read low 1 | locus YCL069W, strain vba3, active compounds read low 1.02 | locus YCR088W, strain abp1, active compounds read low 1.01 | locus YDL005C, strain med2, active compounds read low 1.01 | locus YDL035C, strain GPR1, active compounds read low 1 | locus YDL040C, strain nat1, active compounds read low 1.01 | locus YDL074C, strain BRE1, active compounds read low 1 | locus YDL101C, strain DUN1, active compounds read low 1.01 | locus YDL185W, strain tfp1, active compounds read low 0.964 | locus YDL192W, strain arf1, active compounds read low 0.97 | locus YDR001C, strain nth1, active compounds read low 1.01 | locus YDR069C, strain doa4, active compounds read low 1.01 | locus YDR101C, strain arx1, active compounds read low 0.963 | locus YDR137W, strain rgp1, active compounds read low 0.985 | locus YDR150W, strain NUM1, active compounds read low 0.981 | locus YDR159W, strain sac3, active compounds read low 1.01 | locus YDR162C, strain NBP2, active compounds read low 1 | locus YDR195W, strain ref2 1.02 | locus YDR297W, strain sur2, active compounds read low 1 | locus YDR318W, strain mcm21, active compounds read low 0.97 | locus YDR334W, strain swr1, active compounds read low 1.02 | locus YDR335W, strain msn5, active compounds read low 1.01 | locus YDR363W, strain ESC2, active compounds read low 0.994 | locus YDR388W, active compounds read low 0.967 | locus YDR392W, strain spt3, active compounds read low 0.95 | locus YDR502C, strain sam2, active compounds read low 0.965 | locus YEL003W, strain gim4, active compounds read low 1.01 | locus YEL037C, strain rad23, active compounds read low 1.01 | locus YEL061C, strain CIN8 (second series), active compounds read low 1.01 | locus YEL061C, strain CIN8, active compounds read low 0.994 | locus YER002W, strain NOP16, active compounds read low 0.979 | locus YER015W, strain faa2, active compounds read low 1.02 | locus YER016W, strain bim1, active compounds read low 1 | locus YER110C, active compounds read low 0.985 | locus YER111C, strain swi4, active compounds read low 1.02 | locus YER155C, strain BEM2 (second series), active compounds read low 0.996 | locus YER155C, strain BEM2, active compounds read low 0.975 | locus YER167W, strain BCK2, active compounds read low 0.986 | locus YFR010W, strain ubp6, active compounds read low 1.02 | locus YGL078C, strain dbp3, active compounds read low 0.963 | locus YGL086W, strain mad1, active compounds read low 0.964 | locus YGL167C, strain pmr1, active compounds read low 1.01 | locus YGL173C, strain kem1, active compounds read low 1.01 | locus YGL227W, strain vid30, active compounds read low 1.01 | locus YGL240W, strain doc1, active compounds read low 1.01 | locus YGL248W, strain PDE1, active compounds read low 0.998 | locus YGL253W, strain hxk2, active compounds read low 1.01 | locus YGR078C, strain PAC10, active compounds read low 0.989 | locus YGR135W, strain pre9, active compounds read low 1 | locus YGR252W, strain gcn5, active compounds read low 0.967 | locus YHR013C, strain ard1, active compounds read low 1.03 | locus YHR027C, strain rpn1, active compounds read low 1.03 | locus YHR030C, strain SLT2, active compounds read low 0.987 and 0.951 | locus YHR079C, strain IRE1 (second series), active compounds read low 0.966 | locus YHR079C, strain IRE1, active compounds read low 0.951 | locus YHR094C, strain hxt1, active compounds read low 0.97 | locus YHR129C, strain ARP1, active compounds read low 0.994 | locus YHR142W, strain chs7, active compounds read low 1.03 | locus YHR200W, strain rpn10, active compounds read low 0.971 | locus YIL066C, strain RNR3, active compounds read low 0.992 | locus YIL073C, strain SPO22, active compounds read low 1.03 | locus YIR030C, strain dcg1, active compounds read low 0.966 | locus YJL092W, strain hpr5, active compounds read low 1.01 | locus YJL095W, strain BCK1 (second series), active compounds read low 1.01 | locus YJL095W, strain BCK1, active compounds read low 0.993 and 0.94 | locus YJL115W, strain asf1, active compounds read low 1.02 | locus YJL129C, strain trk1, active compounds read low 1.01 | locus YJL134W, strain LCB3, active compounds read low 0.993 | locus YJL154C, strain vps35, active compounds read low 1.01 | locus YJL164C, strain tpk1, active compounds read low 1 | locus YJL166W, strain qcr8, active compounds read low 1.01 | locus YJL168C, strain set2, active compounds read low 0.986 | locus YJL187C, strain SWE1 (second series), active compounds read low 0.992 | locus YJL187C, strain SWE1, active compounds read low 1.01 | locus YJR043C, strain POL32, active compounds read low 1.01
